Measured values published in PubChem BioAssay AID1159580 (chemical genetic matrix, 2015).
Where “and” joins values, the source holds several entries; their conditions need not be identical. Identical values can stand only once. Among all 5,500 compounds or so, about 2,000 (36%) were called active. Inconclusive results (about 18%) are left out. Rule as the data show it: active = normalized growth mostly below about 0.91 (no sharp cut-off); inconclusive = no clear call, values can overlap the other calls; inactive = mostly above about 0.92. This is one part of the list.

Assay: chemical genetic growth profiling, strain panel (AID 1159580);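 also: tested at 20 µM; growth read once vehicle control cultures reached saturation at 30 °C; 1 = growth at the plate median or of vehicle wells; lower values mean less growth of the strain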
Conditions: S. cerevisiae deletion strains, growth OD

Measured: normalized growth

O=C(O)CCCc1ccc(N(CCCl)CCCl)cc1
inactive: locus YAL021C, strain ccr4, active compounds read low 0.929 | locus YAL026C, strain drs2, active compounds read low 0.965 | locus YAL030W, strain snc1, active compounds read low 0.971 | locus YAL040C, strain CLN3, active compounds read low 1.1 | locus YBL061C, strain skt5, active compounds read low 0.985 | locus YBR009C, strain hhf1, active compounds read low 1 | locus YBR021W, strain FUR4, active compounds read low 1.01 | locus YBR023C, strain chs3, active compounds read low 0.957 | locus YBR171W, strain sec66, active compounds read low 0.983 | locus YBR229C, strain ROT2, active compounds read low 0.95 | locus YBR231C, strain swc5, active compounds read low 0.997 | locus YBR279W, strain paf1, active compounds read low 0.955 | locus YCL011C, strain gbp2, active compounds read low 0.959 | locus YCL016C, strain dcc1, active compounds read low 0.931 | locus YCL029C, strain bik1, active compounds read low 0.989 | locus YCL061C, strain MRC1, active compounds read low 0.986 | locus YCL069W, strain vba3, active compounds read low 0.977 | locus YCR088W, strain abp1, active compounds read low 0.984 | locus YDL005C, strain med2, active compounds read low 0.997 | locus YDL035C, strain GPR1, active compounds read low 0.974 | locus YDL040C, strain nat1, active compounds read low 0.979 | locus YDL074C, strain BRE1, active compounds read low 1 | locus YDL101C, strain DUN1, active compounds read low 0.986 | locus YDL185W, strain tfp1, active compounds read low 0.973 | locus YDL192W, strain arf1, active compounds read low 0.984 | locus YDR001C, strain nth1, active compounds read low 0.973 | locus YDR069C, strain doa4, active compounds read low 0.955 | locus YDR101C, strain arx1, active compounds read low 0.991 | locus YDR137W, strain rgp1, active compounds read low 0.943 | locus YDR150W, strain NUM1, active compounds read low 0.989 | locus YDR159W, strain sac3, active compounds read low 1.01 | locus YDR162C, strain NBP2, active compounds read low 0.947 | locus YDR195W, strain ref2 0.959 | locus YDR297W, strain sur2, active compounds read low 0.986 | locus YDR318W, strain mcm21, active compounds read low 0.999 | locus YDR334W, strain swr1, active compounds read low 0.969 | locus YDR335W, strain msn5, active compounds read low 0.967 | locus YDR363W, strain ESC2, active compounds read low 1 | locus YDR388W, active compounds read low 0.985 | locus YDR392W, strain spt3, active compounds read low 0.881 | locus YDR502C, strain sam2, active compounds read low 1 | locus YEL003W, strain gim4, active compounds read low 0.988 | locus YEL037C, strain rad23, active compounds read low 0.97 | locus YEL061C, strain CIN8 (second series), active compounds read low 0.966 | locus YEL061C, strain CIN8, active compounds read low 0.991 | locus YER002W, strain NOP16, active compounds read low 1.02 | locus YER015W, strain faa2, active compounds read low 0.973 | locus YER016W, strain bim1, active compounds read low 0.986 | locus YER110C, active compounds read low 0.983 | locus YER111C, strain swi4, active compounds read low 0.978 | locus YER155C, strain BEM2 (second series), active compounds read low 1.01 | locus YER155C, strain BEM2, active compounds read low 0.991 | locus YER167W, strain BCK2, active compounds read low 0.99 | locus YFR010W, strain ubp6, active compounds read low 1 | locus YGL078C, strain dbp3, active compounds read low 0.952 | locus YGL086W, strain mad1, active compounds read low 0.932 | locus YGL167C, strain pmr1, active compounds read low 0.978 | locus YGL173C, strain kem1, active compounds read low 0.999 | locus YGL227W, strain vid30, active compounds read low 0.955 | locus YGL240W, strain doc1, active compounds read low 0.97 | locus YGL248W, strain PDE1, active compounds read low 1 | locus YGL253W, strain hxk2, active compounds read low 0.925 | locus YGR135W, strain pre9, active compounds read low 1.04 | locus YGR252W, strain gcn5, active compounds read low 1.07 | locus YHR013C, strain ard1, active compounds read low 0.956 | locus YHR027C, strain rpn1, active compounds read low 0.977 | locus YHR030C, strain SLT2, active compounds read low 0.982 and 0.856 | locus YHR079C, strain IRE1 (second series), active compounds read low 0.996 | locus YHR079C, strain IRE1, active compounds read low 0.876 | locus YHR094C, strain hxt1, active compounds read low 0.983 | locus YHR129C, strain ARP1, active compounds read low 0.988 | locus YHR142W, strain chs7, active compounds read low 0.949 | locus YHR200W, strain rpn10, active compounds read low 0.981 | locus YIL066C, strain RNR3, active compounds read low 0.967 | locus YIL073C, strain SPO22, active compounds read low 1.02 | locus YIL125W, strain kgd1, active compounds read low 0.95 | locus YIR030C, strain dcg1, active compounds read low 0.983 | locus YJL092W, strain hpr5, active compounds read low 0.967 | locus YJL095W, strain BCK1 (second series), active compounds read low 0.974 | locus YJL095W, strain BCK1, active compounds read low 1.06 and 0.888 | locus YJL115W, strain asf1, active compounds read low 0.952 | locus YJL129C, strain trk1, active compounds read low 0.927 | locus YJL134W, strain LCB3, active compounds read low 0.983 | locus YJL154C, strain vps35, active compounds read low 0.972 | locus YJL164C, strain tpk1, active compounds read low 0.988 | locus YJL166W, strain qcr8, active compounds read low 1 | locus YJL168C, strain set2, active compounds read low 0.984 | locus YJL187C, strain SWE1 (second series), active compounds read low 1 | locus YJR043C, strain POL32, active compounds read low 0.963 | locus YJR066W, strain TOR1, active compounds read low 0.967 | locus YJR075W, strain HOC1, active compounds read low 1.02 and 0.993
